Assay results published in PubChem BioAssay.
A number with no mark means an inactive call. The source made the active and inactive calls.

Assay: basal S. cerevisiae growth modulation, no modifier, primary screen, OD600, strain BY4716, 24 h, basal condition (AID 1173)
Conditions: OD600, 24 h, higher = more signal, called active from +8 up or from −8 down

Compound	z-score
COCCOC(=O)N1C(=O)[C@@]2(c3cc(C#Cc4ccc(OC)cc4)ccc31)[C@H](C(=O)N1CCCCCCC1)[C@H]1C(=O)O[C@H](c3ccccc3)[C@H](c3ccccc3)N1[C@@H]2c1ccc(O)cc1	-0.404
COC(=O)Cn1c(C(=O)N2CCCC2)cc2c1C[C@H]1CN(C(=O)c3ccccc3)[C@@](Cc3ccc(F)cc3)(C(=O)OC)[C@@H]21	0.702
NCCCCCNC(=O)[C@@H]1C[C@@H]2C(=O)N[C@@H](CCCCN)C(=O)N2[C@@H]1c1cccc(OCCO)c1	0.198
Cc1ccc(S[C@]2(C(=O)NC(C)C)CC(=O)N(Cc3ccccc3C(F)(F)F)[C@@H]2c2ccc(CO)cc2I)cc1	-5.85
COCCOC(=O)N1C(=O)[C@@]2(c3cc(C#CC4(O)CCCCCC4)ccc31)[C@H](C(N)=O)[C@H]1C(=O)O[C@H](c3ccccc3)[C@H](c3ccccc3)N1[C@@H]2c1ccccc1OCCO	0.707
C=CC[C@H](OC(=O)Nc1ccc(OC)cc1)c1ccc(O)c2ccccc12	-16.7 (active)
COCC(=C=CC[C@H](O)c1cccc(OCCO)c1)C[C@H](O)c1ccccn1	1.65
C=CC[C@@]1(C(=O)N2CCCCC2)N=C(c2ccc(OCCCO)cc2)O[C@@H]1c1ccccc1	-3.63
COCCCNC(=O)[C@@H]1c2ccccc2C(=O)N(Cc2ccccc2C(F)(F)F)[C@H]1c1ccc(CO)cc1	-0.756
COc1ccc([Si](C)(C)[C@H]2[C@H](CCO)O[C@@]3(C(=O)N(Cc4cccc(N5CCCCC5=O)c4)c4ccccc43)[C@@H]2C)cc1	-0.732
O=C1C[C@@](C(=O)NCC(F)(F)F)(c2ccc([N+](=O)[O-])cc2)[C@@H](c2ccc(CO)cc2)N1C1CCCCC1	-0.693
COC(=O)[C@@]1(Cc2ccc(OC)cc2)[C@H]2c3cc(C(=O)N(C)C)n(CCc4c[nH]c5ccc(O)cc45)c3C[C@H]2CN1C(=O)c1ccccc1	1.29
CC(C)c1ccc(NN2C(C(O)c3ccco3)C=CC3C(=O)N(c4ccccc4)C(=O)C32)cc1 (stereo not drawn)	-2.51
COC(=O)[C@@]1(Cc2ccc(OC)cc2)[C@H]2c3cc(C(=O)N(C)C)n(Cc4nc5ccccc5[nH]4)c3C[C@H]2CN1C(=O)c1ccccc1	1.03
CN1C(=O)[C@@]2(CCS(=O)(=O)c3ccccc3)N=C(c3ccc(OCCCO)cc3)O[C@H]2c2ccccc21	0.369
O=C1O[C@@H](c2ccccc2)[C@@H](c2ccccc2)N2[C@@H](c3ccc(O)cc3)[C@]3(C(=O)Nc4ccccc43)[C@@H](C(=O)Nc3nc4ccccc4s3)[C@H]12	-0.505
CC(C)NC(=O)[C@@]1(C)c2ccccc2C(=O)N(C(C)C)[C@H]1c1ccc(CO)cc1	-0.106
COC(=O)[C@@]1(Cc2ccccc2)[C@H]2c3cc(C(=O)N4CCCC4)[nH]c3C[C@H]2CN1C(=O)c1ccccc1	0.146

Assay: MM1S myeloma cell viability, profiling panel, resazurin fluorescence, basal, 24 h, PK04 Diversity Set (AID 1174);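 note: MM1S multiple myeloma cell line; test concentration not given here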
Conditions: higher = more signal, called active from +8 up or from −8 down

Compound	z-score
O=C1O[C@@H](c2ccccc2)[C@@H](c2ccccc2)N2[C@@H](c3ccc(O)cc3)[C@]3(C(=O)Nc4ccc(C#CCCO)cc43)[C@@H](C(=O)Nc3nc4ccccc4s3)[C@H]12	0.307
C=CCOC(=O)[C@@H]1[C@H]2C(=O)O[C@H](c3ccccc3)[C@H](c3ccccc3)N2[C@H](c2ccc(OCCOC(=O)[C@H]3C[C@H]4C(=O)N[C@@H](CCCCN(C)C)C(=O)N4[C@H]3c3cccc(OCCO)c3)cc2)[C@@]12C(=O)Nc1ccc(I)cc12	-0.302
Cc1c(NC(=O)/C(C#N)=C/C=C/c2ccc(N(C)C)cc2)c(=O)n(-c2ccccc2)n1C	0.514
O=C1C2C=CC(C(O)c3cc(C(F)(F)F)cc(C(F)(F)F)c3)N(Nc3ccc([N+](=O)[O-])cc3)C2C(=O)N1c1ccccc1 (stereo not drawn)	-0.683
O=C1NC(=O)C2C1C=CC(C(O)c1cc(C(F)(F)F)cc(C(F)(F)F)c1)N2Nc1ccc(Cl)cc1Cl (stereo not drawn)	-1.99
CO[C@H]1O[C@H](CO)[C@@H](OC(=O)Nc2ccccc2-c2ccccc2)[C@H](OC(=O)Nc2ccc3c(c2)OCO3)[C@@H]1OC(=O)Nc1ccc2c(c1)OCO2	-1.38
Cc1ccc(F)cc1S(=O)(=O)N[C@@H]1CCN(Cc2ccc(Oc3ccccc3)cc2)C1	-0.627
CCOC(=O)C1=CC[C@@H](c2ccccc2)N(S(=O)(=O)c2ccc(C)cc2)C1	-1.31
Cc1ccc(S[C@]2(C(=O)NCC(F)(F)F)CC(=O)N(Cc3ccccc3)[C@@H]2c2ccc(CO)cc2)cc1	0.546
CC(C)CNC(=O)[C@@H]1c2ccccc2C(=O)N(Cc2cc(F)cc(C(F)(F)F)c2)[C@H]1c1ccc(CO)cc1	0.895
CCN(CC)c1ccc(N2CC=CC34O[C@@H]5/C=C\CCC(C)OC(=O)C5[C@H]3C(=O)N(CCO)[C@@H]4C2=O)cc1 (stereo partly drawn)	-0.742
COc1ccccc1CN1C(=O)c2ccccc2[C@@H](C(=O)NC(C)C)[C@@H]1c1ccc(CO)cc1	1.1
[N-]=[N+]=NCc1ccccc1[C@H]1OC(c2ccc(OCCCO)cc2)=N[C@@]1(CCS(=O)(=O)c1ccccc1)C(N)=O	0.284
C=CCOC(=O)[C@@H]1[C@H]2C(=O)O[C@H](c3ccccc3)[C@H](c3ccccc3)N2[C@H](c2ccc(OCCOC(=O)[C@H]3C[C@H]4C(=O)N[C@@H](CCCC[N+](C)(C)C)C(=O)N4[C@H]3c3ccc(O)cc3)cc2)[C@@]12C(=O)Nc1ccc(I)cc12	-0.706
C=C(CCCC)/C(=C/C[C@@H](OC(C)=O)c1ccc(CO)o1)c1cc(C(=O)OC)ccc1OC	-0.493
CC(C)C(O)C1C=CC2C(=O)N(C)C(=O)C2N1N(c1ccccc1)c1ccccc1 (stereo not drawn)	-1.62
C=CCNC(=O)[C@@H]1[C@H]2C(=O)O[C@H](c3ccccc3)[C@H](c3ccccc3)N2[C@H](c2ccc(OCCO)cc2)[C@@]12C(=O)N(C(=O)OCCOC)c1ccc(C#CC3=CCCCC3)cc12	-0.897
COCCOC(=O)N1C(=O)[C@@]2(c3cc(C#Cc4ccc(OC)cc4)ccc31)[C@H](C(=O)N1CCCCCCC1)[C@H]1C(=O)O[C@H](c3ccccc3)[C@H](c3ccccc3)N1[C@@H]2c1ccc(O)cc1	0.0013

Compound	z-score
COC(=O)Cn1c(C(=O)N2CCCC2)cc2c1C[C@H]1CN(C(=O)c3ccccc3)[C@@](Cc3ccc(F)cc3)(C(=O)OC)[C@@H]21	-1.35
NCCCCCNC(=O)[C@@H]1C[C@@H]2C(=O)N[C@@H](CCCCN)C(=O)N2[C@@H]1c1cccc(OCCO)c1	1.11
Cc1ccc(S[C@]2(C(=O)NC(C)C)CC(=O)N(Cc3ccccc3C(F)(F)F)[C@@H]2c2ccc(CO)cc2I)cc1	-1.86
COCCOC(=O)N1C(=O)[C@@]2(c3cc(C#CC4(O)CCCCCC4)ccc31)[C@H](C(N)=O)[C@H]1C(=O)O[C@H](c3ccccc3)[C@H](c3ccccc3)N1[C@@H]2c1ccccc1OCCO	-7.01
C=CC[C@H](OC(=O)Nc1ccc(OC)cc1)c1ccc(O)c2ccccc12	-6.07
COCC(=C=CC[C@H](O)c1cccc(OCCO)c1)C[C@H](O)c1ccccn1	0.959
C=CC[C@@]1(C(=O)N2CCCCC2)N=C(c2ccc(OCCCO)cc2)O[C@@H]1c1ccccc1	1.6
COCCCNC(=O)[C@@H]1c2ccccc2C(=O)N(Cc2ccccc2C(F)(F)F)[C@H]1c1ccc(CO)cc1	1.51
COc1ccc([Si](C)(C)[C@H]2[C@H](CCO)O[C@@]3(C(=O)N(Cc4cccc(N5CCCCC5=O)c4)c4ccccc43)[C@@H]2C)cc1	-7.24
O=C1C[C@@](C(=O)NCC(F)(F)F)(c2ccc([N+](=O)[O-])cc2)[C@@H](c2ccc(CO)cc2)N1C1CCCCC1	-0.39
COC(=O)[C@@]1(Cc2ccc(OC)cc2)[C@H]2c3cc(C(=O)N(C)C)n(CCc4c[nH]c5ccc(O)cc45)c3C[C@H]2CN1C(=O)c1ccccc1	-1.64
CC(C)c1ccc(NN2C(C(O)c3ccco3)C=CC3C(=O)N(c4ccccc4)C(=O)C32)cc1 (stereo not drawn)	-1.23
COC(=O)[C@@]1(Cc2ccc(OC)cc2)[C@H]2c3cc(C(=O)N(C)C)n(Cc4nc5ccccc5[nH]4)c3C[C@H]2CN1C(=O)c1ccccc1	-1.45
CN1C(=O)[C@@]2(CCS(=O)(=O)c3ccccc3)N=C(c3ccc(OCCCO)cc3)O[C@H]2c2ccccc21	0.718
O=C1O[C@@H](c2ccccc2)[C@@H](c2ccccc2)N2[C@@H](c3ccc(O)cc3)[C@]3(C(=O)Nc4ccccc43)[C@@H](C(=O)Nc3nc4ccccc4s3)[C@H]12	-3.11
CC(C)NC(=O)[C@@]1(C)c2ccccc2C(=O)N(C(C)C)[C@H]1c1ccc(CO)cc1	-0.822
COC(=O)[C@@]1(Cc2ccccc2)[C@H]2c3cc(C(=O)N4CCCC4)[nH]c3C[C@H]2CN1C(=O)c1ccccc1	-0.89
